POLI inh = inhibitors of human DNA polymerase iota. Pol iota fluorescent replication assay, 10 min. Potency, µM (top dose mostly 115 µM), for inactives: at the highest dose activity, negative = inhibition, usual class: inhibitors. hit rate 1% among 390,000. AID 588590
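Fluorescent replication assay read twice, at 0 min and 10 min after adding 50 nM (final) substrate. Enzyme (10 nM) and compounds were first incubated 15 min at room temperature; enzyme-free buffer wells were negative controls.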
Pol beta inh = inhibitors of human DNA polymerase beta; Potency, µM (titrated, usually from 114 µM), inactives show at the top dose activity change, negative = inhibition, hits mostly inhibitors; P06746; hit rate 1.3% among 340,000; Pol beta primer extension/strand displacement, fluorescence kinetic; AID 485314; further: on the % scale 0 is the no-effect control and ±100 the full control effect
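Reaction started by 50 nM substrate onto compound-treated Pol beta (10 nM, 15 min preincubation, room temperature); plates read at 0 min and 10 min. Normalized concentration-effect data fitted by four-parameter Hill equation.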
Pol kappa inh = DNA polymerase kappa (human) inhibition. AID 588579. hit rate 0.53% among 400,000. purified Pol kappa, fluorescent DNA synthesis assay, 10 min. Q9UBT6. Potency, µM (titrated, usually from 107 µM), inactives show top-dose activity, negative = inhibition, actives largely listed as inhibitors; further: on the % scale 0 is the no-effect control and ±100 the full control effect
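Kinetic fluorescence readout at 0 and 10 min followed reaction start with substrate at 50 nM final. Beforehand, enzyme (10 nM Pol kappa) stood 15 min with compound at room temperature; buffer-only wells were negative controls.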
WRN inhibitor = blocks human WRN helicase | WRN helicase unwinding, fluorescent forked duplex, kinetic | Potency, µM (doses to about 114 µM), without a hit: at the top dose activity change, negative = inhibition, actives largely listed as inhibitors | hit rate 0.46% among 360,000 | Q14191; further: on the % scale 0 is the no-effect control and ±100 the full control effect; nearly all actives have a fitted effect of over 55% in size
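Fluorescence dequenching readout, ex 525 nm/em 598 nm, kinetic mode: forked duplex DNA (100 nM final) with adjacent fluorophore and quencher unwound by WRN (20 nM final) with 2 mM ATP. Compound preincubation 15 min, room temperature.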
FEN1 inhibitor = human FEN1 inhibition; P39748; Recombinant FEN1 flap cleavage, fluorescence, 15 min; Potency, µM (titrated, usually from 114 µM), inactives show at the highest dose activity change, negative = inhibition, usual class: inhibitors; hit rate 0.35% among 390,000; further: on the % scale 0 is the no-effect control and ±100 the full control effect; nearly all actives have a fitted effect of over 65% in size
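Concentration–response screening of FEN1 (10 nM): 15 min compound preincubation at room temperature, reaction started with 50 nM substrate and read at 0 and 15 min. Corrected, normalized data were fitted by a four-parameter Hill equation.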
POLH inh = blocks human DNA polymerase eta activity. Q9Y253. recombinant Pol eta, fluorescent DNA replication assay. Potency, µM (top dose mostly 114 µM), for inactives: at the top dose activity change, negative = inhibition, usual class: inhibitors. hit rate 1.2% among 390,000; further: on the % scale 0 is the no-effect control and ±100 the full control effect
Target sequence (Q9Y253 whole entry, looked up): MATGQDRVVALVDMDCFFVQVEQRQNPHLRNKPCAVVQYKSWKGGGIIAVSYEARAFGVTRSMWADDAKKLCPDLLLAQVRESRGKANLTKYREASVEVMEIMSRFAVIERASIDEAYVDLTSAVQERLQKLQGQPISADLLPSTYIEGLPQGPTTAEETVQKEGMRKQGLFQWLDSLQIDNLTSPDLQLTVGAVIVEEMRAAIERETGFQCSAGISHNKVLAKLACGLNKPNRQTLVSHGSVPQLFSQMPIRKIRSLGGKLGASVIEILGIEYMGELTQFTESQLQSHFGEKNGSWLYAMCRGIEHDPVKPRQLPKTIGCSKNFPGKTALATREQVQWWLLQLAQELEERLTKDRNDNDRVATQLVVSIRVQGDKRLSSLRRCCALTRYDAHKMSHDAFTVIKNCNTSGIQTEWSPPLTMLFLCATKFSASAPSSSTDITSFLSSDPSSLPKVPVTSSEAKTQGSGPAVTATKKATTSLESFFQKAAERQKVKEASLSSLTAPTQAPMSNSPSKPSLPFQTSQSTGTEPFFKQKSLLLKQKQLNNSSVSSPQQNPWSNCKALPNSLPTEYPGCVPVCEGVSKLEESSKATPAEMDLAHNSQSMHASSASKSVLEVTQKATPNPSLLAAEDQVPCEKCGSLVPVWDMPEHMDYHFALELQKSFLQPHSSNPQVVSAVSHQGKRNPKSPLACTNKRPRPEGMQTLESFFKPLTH
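Pol eta at 10 nM preincubated with compounds 15 min at room temperature; reaction started with fluorescent substrate (50 nM final) and read kinetically at 0 and 10 min.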
Starred values were filed as active, the others as inactive; [ ] = remark or other dose. The list is not random: actives were taken first. Their share in the collection is about 2.4%. The call rests on the fitted dose curve; in most records, active means well fitted curve in the direction sought with a large enough effect; inconclusive means small, poorly fitted or top-dose-only effect, or another doubt; inactive means no such curve, though single readings can be large; an effect the other way counts as inactive or inconclusive. Potency means the concentration at half of the fitted maximal effect.

Results for CC1CC1C(=O)OCC(=O)Nc1ccc2[nH]c(=O)[nH]c2c1 (stereo unspecified) ?
POLI inh: 40µM*; Pol beta inh: 25µM*; Pol kappa inh: -22%; WRN inhibitor: -21%[57.1 µM]; FEN1 inhibitor: -32%; POLH inh: 50µM*

Results for CCOc1ccc(CNC(=O)c2cnc3sc(N(CC)CC)nn3c2=O)cc1OC ?
POLI inh: -6%; Pol beta inh: 15%; Pol kappa inh: -7%; FEN1 inhibitor: -3%; POLH inh: 2%

Results for CCCCN(CC)CCCNC(=O)C1CCCN(c2ncnc3c2nc2n3CCCCC2)C1 (stereo unspecified) ?
POLI inh: 11%; Pol beta inh: 1%; Pol kappa inh: -16%; FEN1 inhibitor: 1%; POLH inh: -1%

How did CC1=NOC(=O)/C1=C\c1ccc(-c2cc(Cl)ccc2Cl)o1 do in these assays?
POLI inh: -11%; Pol beta inh: -2%; Pol kappa inh: -18%; WRN inhibitor: inconclusive; FEN1 inhibitor: 2%; POLH inh: -21%

Results for O=C(C[n+]1csc2ccccc21)c1cccc([N+](=O)[O-])c1 ?
POLI inh: -6%; Pol kappa inh: 7%; FEN1 inhibitor: -6%

How did CC(NC(=O)c1cnc2ccccc2n1)c1ccccc1 (stereo unspecified) do in these assays?
POLI inh: 90%; Pol beta inh: 6%; Pol kappa inh: -5%; WRN inhibitor: -17%; FEN1 inhibitor: -10%; POLH inh: -1%

How did CC(C)(C)c1ccc(/C=N/Nc2nncn2N)cc1 do in these assays?
POLI inh: 3.2µM*; Pol beta inh: -19%; Pol kappa inh: -3%; WRN inhibitor: 3%[11.6 µM]; FEN1 inhibitor: -12%; POLH inh: -7%

Results for O=C(O)COc1ccc(/C=C/C(=O)c2ccc3ccccc3c2)cc1 ?
POLI inh: 18µM*; Pol beta inh: -11%; Pol kappa inh: -13%; WRN inhibitor: inconclusive; FEN1 inhibitor: -8%; POLH inh: 25µM*

What do the screens show for `O=C(COc1ccccc1Cl)Nc1cc(NC(=O)COc2ccccc2Cl)cc(C(=O)O)c1`?
POLI inh: 140%; Pol beta inh: 79µM*; Pol kappa inh: -13%; WRN inhibitor: -34%; FEN1 inhibitor: 4%; POLH inh: -17%

How did N#Cc1c(SCC(=O)Nc2ccc(C(F)(F)F)cc2)sc2c(O)cc(=O)[nH]c12 do in these assays?
POLI inh: 2%; Pol beta inh: -2%; Pol kappa inh: -5%; WRN inhibitor: -7%; FEN1 inhibitor: -28%; POLH inh: 0%

What do the screens show for `O=C(CC1N=C2c3ccccc3N=C(SCc3ccc(Cl)cc3)N2C1=O)NCCc1ccccc1` (stereo unspecified)?
POLI inh: -12%; Pol beta inh: -4%; Pol kappa inh: 2%[60.1 µM]; FEN1 inhibitor: -19%; POLH inh: -15%

What do the screens show for `COc1ccc(-c2cc(=O)c3c(O)cc(O[C@H]4OC(COC5OC(C)C(O)C(O)[C@H]5O)C(O)C(O)C4O)cc3o2)cc1O` (stereo partly specified)?
Pol kappa inh: 20µM*

How did CCOc1ccc(NC(=O)CCC(=O)NNC(=O)COc2ccc(C)cc2Br)cc1 do in these assays?
POLI inh: 71µM*; Pol beta inh: inconclusive; Pol kappa inh: 4%; WRN inhibitor: 6%[11.6 µM]; FEN1 inhibitor: -6%; POLH inh: -8%

What do the screens show for `O=C(O)CCc1ccc(-c2cccs2)n1NC(=O)c1ccc(O)cc1`?
POLI inh: inconclusive; Pol beta inh: inconclusive; Pol kappa inh: inconclusive; WRN inhibitor: -17%[57.1 µM]; FEN1 inhibitor: -2%; POLH inh: 89µM*

What do the screens show for `Cc1cc(C(=O)O)ccc1-n1c(C)cc(C=C2C(=O)c3ccccc3C2=O)c1C`?
POLI inh: inconclusive; Pol beta inh: -18%; Pol kappa inh: -19%; WRN inhibitor: -19%[11.6 µM]; FEN1 inhibitor: -18%; POLH inh: inconclusive

Results for O=C(O)/C(=C\c1ccco1)NC(=O)c1ccc(Br)o1 ?
POLI inh: inconclusive; Pol kappa inh: -29%; WRN inhibitor: -16%[11.6 µM]; FEN1 inhibitor: -8%; POLH inh: 20µM*

What do the screens show for `COC(=O)CN1C(C(=O)c2ccccc2)=C(OC(=O)c2ccccc2)c2ccccc2S1(=O)=O`?
POLI inh: -4%; Pol beta inh: inconclusive; Pol kappa inh: -17%; FEN1 inhibitor: -18%

How did Cc1ccc(-c2nnn3c2nc(NCCc2ccc(S(N)(=O)=O)cc2)c2ccccc23)cc1 do in these assays?
POLI inh: 85%; Pol beta inh: 5µM*; Pol kappa inh: 2%; WRN inhibitor: -22%; FEN1 inhibitor: -1%; POLH inh: -29%

Results for Cc1cc(C)c2nccc(/C=C/c3ccc(N(C)C)cc3)c2c1 ?
POLI inh: 10%; Pol kappa inh: -7%; FEN1 inhibitor: -16%

Results for COc1ccc(S(=O)(=O)N(CC(=O)NCc2ccco2)c2ccccc2OC)cc1 ?
POLI inh: 50µM*; Pol beta inh: inconclusive; Pol kappa inh: inconclusive; WRN inhibitor: -7%[11.6 µM]; FEN1 inhibitor: -8%; POLH inh: inconclusive

Results for COCCCN(C(=O)c1cc(Cl)nc2ccccc12)c1c(N)n(Cc2ccccc2)c(=O)[nH]c1=O ?
POLI inh: 17%; Pol kappa inh: -4%; WRN inhibitor: 3%; FEN1 inhibitor: 0%; POLH inh: 3%

Results for O=C(O)CN1C(=O)/C(=C\c2cccc(OCc3ccc(Cl)cc3)c2)SC1=S ?
POLI inh: inconclusive; Pol beta inh: inconclusive; Pol kappa inh: -31%; WRN inhibitor: inconclusive; FEN1 inhibitor: 6%; POLH inh: 50µM*

Results for Cc1ccc(N(C)C(=O)C2CCCN(c3ncnc4c3nc3n4CCCCC3)C2)cc1C (stereo unspecified) ?
POLI inh: -3%; Pol beta inh: 0%; Pol kappa inh: -9%; FEN1 inhibitor: 1%; POLH inh: -8%

How did Cc1nn(CC(=O)NCc2cccc(F)c2)c(=O)c2cccn12 do in these assays?
POLI inh: inconclusive; Pol beta inh: 0%; Pol kappa inh: 89µM*; WRN inhibitor: -4%[11.6 µM]; FEN1 inhibitor: 1%; POLH inh: -15%

How did COC(=O)C1CCN(C(=O)COC(=O)CNS(=O)(=O)c2ccc(SC)c([N+](=O)[O-])c2)CC1 do in these assays?
POLI inh: 79µM*; Pol kappa inh: -41%; WRN inhibitor: -10%[11.6 µM]; FEN1 inhibitor: -10%; POLH inh: inconclusive

Results for O=C(COCc1cc(-c2cccs2)on1)NCc1ccc(Cl)cc1 ?
POLI inh: -23%; Pol beta inh: -12%; Pol kappa inh: -22%; FEN1 inhibitor: -13%; POLH inh: 0%

What do the screens show for `Cc1ccc(/C=N/NC(=O)c2ccc(Cn3cc([N+](=O)[O-])cn3)o2)cc1`?
POLI inh: 16%; Pol beta inh: -23%; Pol kappa inh: -11%; WRN inhibitor: 3%; FEN1 inhibitor: 1%; POLH inh: -2%

Screening data deposited in PubChem by National Center for Advancing Translational Sciences (NCATS).
